From the supplement of paper PMC11150407 come the findings set out here.

Where a name gives a salt, the structure may show the parent alone. The campaign covered roughly 2,100 compounds. About 180 (8.6%) showed an effect of 50% or more. For the sample, strong results were picked, then their nearest neighbours and some compounds at random.

As usually defined, the cell viability is a read-out of living cells in per cent, often relative to untreated cells.

In this test the test system is MOLM1 and UCSD/AML1 (averaged). As to the kind of experiment: cell viability relative to DMSO control (POC); higher = less growth inhibition. The following applies: 1 µM; 72 h. Here is the method:
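Primary viability screen in the 3q26 EVI1-high AML cell lines MOLM1 and UCSD/AML1 (1.5e3 cells/well, 384-well), compounds at 1 uM for 72 h. ATP CellTiter-Glo read-out given as percent of viable cells over DMSO control (POC), averaged over duplicates. DMSO was the negative control and 5 uM etoposide the positive control. This mapping covers the MicroSource Spectrum and Selleck anticancer libraries (drug names).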
With `C=CC(C)(O)CCC1C(=C)CC(OC(C)=O)C2C(C)(C)CCCC12C` (stereo unspecified), the cell viability is 98.6%.

With `O=C1CC[C@]23/C=C/C(=O)NCCCCNCCCNC(=O)/C=C/c4ccc(c2c4)O[C@@H]3C1`, the cell viability was 97.1%.

In the case of `COC1=CC(c2cc3ccccc3[nH]2)=N/C1=C\c1[nH]c(C)cc1C` [Obatoclax mesylate (GX15-070)], the cell viability worked out at 18.7%.

In the case of `CC1(C)O[C@H]2[C@H](O)C[C@](O)(C(N)=O)C[C@H]2O1`, the cell viability is 94.1%.

In the case of `CC1(C)[C@@H](O)CC[C@]2(C)[C@H]3C(=O)C=C4[C@H]5C[C@@](C)(C(=O)O)CC[C@]5(C)CC[C@@]4(C)[C@]3(C)CC[C@@H]12` [18alpha-GLYCYRRHETINIC ACID], the cell viability is 95.3%.

For `COc1c(O)cccc1O`, the cell viability worked out at 97.7%.

`COc1cc2c(Oc3ccc4[nH]c(C)cc4c3F)ncnc2cc1OCCCN1CCCC1` [Cediranib (AZD2171)]: the cell viability was 66.3%.

In the case of `COc1cc(Nc2c(C#N)cnc3cc(OCCCN4CCN(C)CC4)c(OC)cc23)c(Cl)cc1Cl` [Bosutinib (SKI-606)], the cell viability was 21.3%.

Turning to `COc1cc2ncnc(Nc3ccc(F)c(Cl)c3)c2cc1OCCCN1CCOCC1` [Gefitinib (Iressa)], the cell viability was 84.9%.

Turning to `CC(C)/C(O)=C1/C(=O)O[C@@H](c2ccoc2)[C@]2(C)C(O)[C@@H](O)[C@@]34OC5(C)OC67CC(C)(C(O)[C@]6(O)[C@@H](O)[C@]3(O5)C12)[C@H](CC(=O)O)[C@]74C` (stereo partly specified), the cell viability came out at 93.3%.

Take `CC(=O)O[C@H]1C[C@@H](OC(C)=O)C(C)(C)C2C[C@@H](O)[C@]3(C)C(CC[C@@]4(C)[C@H](c5ccoc5)OC(=O)[C@H]5O[C@]543)[C@]21C` (stereo partly specified): the cell viability turned out to be 103%.

With `COc1cc(O)c2c(=O)cc(C)oc2c1CC=C(C)C`, the cell viability amounted to 87.8%.

As for `O=C(CCc1ccc(O)cc1)c1c(O)cc(O)cc1O[C@@H]1OC(CO)[C@@H](O)[C@@H](O)C1O` (stereo partly specified), the cell viability came to 104%.

As for `COC(=O)c1c(C)cc(OC)cc1O`, the cell viability amounted to 94.6%.

For the compound `Cn1c(=O)[nH]c(=O)c2[nH]cnc21`, the cell viability stood at 110%.

For `O=c1c(O)c(-c2ccc(O)c(O)c2)oc2c(O[C@@H]3O[C@H](CO)[C@@H](O)[C@H](O)[C@H]3O)c(O)cc(O)c12`, the cell viability is 91.3%.

`O=C(O)c1ccc2c(c1)nc(Nc1cccc(Cl)c1)c1ccncc12` [cx-4945 (Silmitasertib)]: the cell viability was 80.5%.

As for `CC(=O)C1=C(O)C=C2Oc3c(C(C)=O)c(O)c(C)c(O)c3C2(C)C1=O` (stereo in doubt), the cell viability came to 113%.

`C[C@@H](Oc1cc(-n2cnc3ccc(CN4CCN(C)CC4)cc32)sc1C(N)=O)c1ccccc1C(F)(F)F`: the cell viability stood at 19.5%.

Turning to `CC(=O)N[C@@H](Cc1ccccc1)C(=O)O`, the cell viability turned out to be 100%.

In the case of `CC(C)=CCc1c(O)cc2oc(C)cc(=O)c2c1O`, the cell viability came out at 94.1%.

Turning to `C[C@H](CCC(=O)O)[C@H]1CC[C@H]2[C@@H]3[C@H](O)C[C@@H]4C[C@H](O)CC[C@]4(C)[C@H]3C[C@H](O)[C@]12C`, the cell viability worked out at 100%.

Turning to `CC1(C)C(=O)C=CC2(C)C1C=CC1(C)C2CCC2(C)C(c3ccoc3)OC(=O)C3OC312` (stereo unspecified), the cell viability turned out to be 86.9%.

With `CCOC(=O)Nc1nc2ccccc2[nH]1`, the cell viability was 103%.

With `COC(=O)C(C)c1ccc(C(=O)c2cccs2)cc1` (stereo unspecified), the cell viability was determined as 103%.

As to `COC(=O)Nc1nc2cc([S+]([O-])c3ccccc3)ccc2[nH]1` (stereo unspecified), the cell viability came to 50.5%.

`COC(=O)Nc1nc2cc(C(=O)c3ccccc3)ccc2[nH]1`: the cell viability was 16.8%.

Take `COC(=O)Nc1nc2cc(C(=O)c3cccs3)ccc2[nH]1` [Nocodazole]: the cell viability came out at 13.3%.

On to `CC(=O)Oc1ccc2c(c1OC(C)=O)OCC1(O)Cc3c(cc(OC(C)=O)c(OC(C)=O)c3OC(C)=O)C21` (stereo unspecified), for which the cell viability was found to be 108%.

On to `COc1cc2ncnc(-n3nc(-c4ccccn4)nc3N)c2cc1OC`, for which the cell viability stood at 67%.

Turning to `O=c1cc(-c2ccccc2)oc2cccc(O)c12`, the cell viability is 119%.

For the compound `CC(C)c1c(O)c(-c2cc3c(c(C(C)C)c2O)CCC2C(C)(C)CCC[C@]32C)cc2c1CCC1C(C)(C)CCC[C@]21C` (stereo partly specified), the cell viability was found to be 87.3%.

In the case of `COC(=O)C[C@H]1C(C)(C)C(=O)[C@@H]2CC3=C4CC(=O)O[C@@H](c5ccoc5)[C@]4(C)CC[C@@H]3[C@@]1(C)C2=O`, the cell viability worked out at 99.2%.

Take `C=C1CCC2C(CC2(C)C)C(=O)CCC1O` (stereo unspecified): the cell viability amounted to 104%.

In the case of `CC1(C)C2CC(=O)O[C@@]3(C)C4=CC(=O)O[C@@H](c5ccoc5)[C@]4(C)CCC3[C@@]2(C)C=C[C@H]1O` (stereo partly specified), the cell viability came to 95.9%.

Take `Cn1cncc1[C@@](N)(c1ccc(Cl)cc1)c1ccc2c(c1)c(-c1cccc(Cl)c1)cc(=O)n2C` [Tipifarnib (Zarnestra)]: the cell viability was 36.5%.

Consider `CO[C@@]12[C@H](COC(N)=O)C3=C(C(=O)C(C)=C(N)C3=O)N1C[C@@H]1N[C@@H]12`, for which the cell viability stood at 13%.

`C=CCc1ccc(OC(=O)c2ccccc2)c(OC)c1`: the cell viability was found to be 95.6%.

Regarding `O=c1c2cc(O)c(O)cc2oc2cc(O)c([C@@H]3O[C@H](CO)[C@@H](O)[C@H](O)[C@H]3O)c(O)c12`, the cell viability came out at 96.4%.

Take `CC1(C)C(=O)[C@H]2C[C@]3(O)C4=CC(=O)O[C@@H](c5ccoc5)[C@@]4(C)CCC3[C@](C)(C2=O)[C@H]1CC(=O)O` (stereo partly specified): the cell viability came to 95.4%.

Take `CCOC(=O)c1c(C)cc(OC)cc1O`: the cell viability was 95.3%.

Regarding `COc1cnc(NS(=O)(=O)c2ccc(N)cc2)nc1`, the cell viability was 100%.

Consider `Nc1ccc(S(=O)(=O)Nc2ccccn2)cc1`, for which the cell viability turned out to be 100%.

In the case of `COc1ccc(S(=O)(=O)Nc2cccnc2Nc2ccc(O)cc2)cc1`, the cell viability amounted to 49.4%.

Take `C=C1C2CC[C@@]3(C)[C@H](c4ccoc4)OC(=O)C[C@]13O[C@H]1CC(O)C(C)(C)C(CC(=O)OC)[C@@]21C` (stereo partly drawn) [3alpha-HYDROXY-3-DEOXYANGOLENSIC ACID METHYL ESTER]: the cell viability is 97.3%.

With `O=C(O[C@@H]1Cc2c(O)cc(O)cc2O[C@@H]1c1cc(O)c(=O)c2c(O)c(O)cc([C@H]3Oc4cc(O)cc(O)c4C[C@H]3O)c2c1)c1cc(O)c(O)c(O)c1`, the cell viability was determined as 101%.

In the case of `C=C[C@@](C)(O)CCC1C(=C)CCC2[C@@](C)(CO)CCC[C@]12C` (stereo partly specified), the cell viability turned out to be 112%.

For `COc1cc(O)c(C(C)=O)c(O)c1`, the cell viability stood at 110%.

For `CS(=O)(=O)N1CCc2c(-c3cnc(N)nc3)nc(N3CCOCC3)nc21`, the cell viability stood at 47.5%.

As to `CC(C)[C@H](C(=O)Nc1ccc(C(=O)NO)cc1)c1ccccc1`, the cell viability stood at 0.459%.

Take `O=C(Nc1ccc(C(=O)O)c(O)c1)c1ccccc1`: the cell viability was 96.4%.

Regarding `CC(=O)Nc1ccccc1`, the cell viability was 101%.

For the compound `O=c1c(O)c(-c2ccc(O)c(O)c2)oc2cc(O)ccc12`, the cell viability is 94%.

In the case of `C[C@]12CCC3c4ccc(OS(=O)(=O)O)cc4CCC3C1CC[C@H]2O` (stereo partly specified), the cell viability came out at 98.1%.

In the case of `O=C(O)c1cc(=O)c(O)c2c(O)c(O)c(O)cc2c1`, the cell viability came out at 115%.

On to `CNc1ccccc1C(=O)N1CCc2c([nH]c3ccccc23)C1=O`, for which the cell viability was 88.5%.

Regarding `Cc1occc(=O)c1O`, the cell viability came out at 103%.

`Cc1nc(Nc2ncc(C(=O)Nc3c(C)cccc3Cl)s2)cc(N2CCN(CCO)CC2)n1`: the cell viability came to 29.5%.

Consider `CCCC(=O)[O-].[Na+]` [Sodium butyrate], for which the cell viability worked out at 91.3%.

With `Cn1cc(-c2ccc3nnc(Sc4ccc5ncccc5c4)n3n2)cn1`, the cell viability amounted to 82.3%.

For the compound `OCCn1cc(-c2cnc3nnn(Cc4ccc5ncccc5c4)c3n2)cn1`, the cell viability was found to be 26.7%.

With `Cn1cc(-c2ccc3nnc(C(F)(F)c4ccc5ncccc5c4)n3n2)cn1`, the cell viability came to 101%.

As for `C[C@]12CC[C@H](O)CC1=CC[C@@H]1[C@@H]2CC[C@]2(C)C(c3cccnc3)=CC[C@@H]12` [Abiraterone (CB-7598)], the cell viability stood at 102%.

Take `COc1cc2c(cc1OC)[C@@H]1Cc3ccc(OC)c(OC)c3CN1CC2`: the cell viability stood at 108%.

As for `CN(C)CCOc1ccc(-c2nc(-c3ccncc3)c(-c3ccc4c(c3)CC/C4=N\O)[nH]2)cc1`, the cell viability was found to be 76.1%.

For the compound `COc1cc(/C=C/C(=O)O)ccc1O`, the cell viability turned out to be 104%.

On to `O=C1C=C2CC3(O)COc4cc(O)ccc4C3=C2C=C1O` (stereo unspecified), for which the cell viability came to 99.3%.

Turning to `Cc1cnc(NC(=O)Nc2cc(Br)c(C)cc2OC[C@@H]2CNCCO2)cn1`, the cell viability came out at 46.1%.

`COc1c2ccoc2nc2c(OC)c(OCC(O)C(C)(C)O)ccc12` (stereo unspecified): the cell viability is 90.2%.

For `CC(C)=CC1C(CO)C1(C)C` (stereo unspecified), the cell viability amounted to 104%.

For the compound `Nc1ncn([C@@H]2O[C@H](CO)[C@@H](O)[C@H]2O)c(=O)n1`, the cell viability worked out at 77.4%.

Turning to `Nc1ncnc2c1ncn2[C@H]1C[C@H](O)[C@@H](CO)O1`, the cell viability turned out to be 90.9%.

Turning to `O=c1[nH]c(=O)n([C@H]2C[C@H](O)[C@@H](CO)O2)cc1F` [Floxuridine], the cell viability amounted to 64.4%.

With `Nc1nc(F)nc2c1ncn2[C@@H]1O[C@H](COP(=O)(O)O)[C@@H](O)[C@@H]1O`, the cell viability was determined as 74.4%.

Consider `Nc1nc(F)nc2c1ncn2[C@@H]1O[C@H](CO)[C@@H](O)[C@@H]1O` [Fludarabine (Fludara)], for which the cell viability amounted to 53%.

Take `Nc1nc(Cl)nc2c1ncn2[C@H]1C[C@H](O)[C@@H](CO)O1` [Cladribine]: the cell viability turned out to be 5.67%.

On to `Nc1ncnc2c1ncn2[C@@H]1O[C@H](COP(=O)(O)O)[C@@H](O)[C@H]1O`, for which the cell viability was 99.1%.

As for `NC(=O)c1ccc[n+]([C@@H]2O[C@H](COP(=O)([O-])OP(=O)(O)OC[C@H]3O[C@@H](n4cnc5c(N)ncnc54)[C@H](O)[C@@H]3O)[C@@H](O)[C@H]2O)c1`, the cell viability is 81.6%.

As for `Nc1nc(F)nc2c1ncn2[C@@H]1O[C@H](COP(=O)(O)O)[C@@H](O)[C@@H]1O` [Fludarabine Phosphate (Fludara)], the cell viability was found to be 44.2%.

As for `CCc1cn([C@H]2C[C@H](O)[C@@H](CO)O2)c(=O)[nH]c1=O`, the cell viability was determined as 91.5%.

As to `Nc1ncn([C@@H]2O[C@H](CO)[C@@H](O)[C@H]2O)c(=O)n1` [Azacitidine (Vidaza)], the cell viability turned out to be 84.2%.

Take `O=c1[nH]c(=O)n([C@H]2C[C@H](O)[C@@H](CO)O2)cc1F`: the cell viability was found to be 83.1%.

With `Nc1nc(Cl)nc2c1ncn2[C@@H]1O[C@H](CO)[C@@H](O)[C@@H]1F` [Clofarabine], the cell viability came out at 6.72%.

`COc1nc(N)nc2c1ncn2[C@@H]1O[C@H](CO)[C@@H](O)[C@@H]1O` [Nelarabine (Arranon)]: the cell viability came out at 109%.

Take `Nc1ncn([C@H]2C[C@H](O)[C@@H](CO)O2)c(=O)n1` [Decitabine]: the cell viability is 41.3%.

As to `OC[C@@H](O)[C@@H](O[C@@H]1O[C@H](CO)[C@@H](O)[C@H](O)[C@H]1O)[C@H](O)[C@@H](O)CO`, the cell viability came to 92.2%.
